# In PubChem BioAssay AID1159580 (chemical genetic matrix, 2015):
# Hit rate of the full screen: of about 5,500 compounds, about 2,000 (36%) were called active. Not shown: some 18% with an inconclusive outcome. The list shows a part of the results. A number with no mark means an inactive call. No stated cut-off is given here; in the data, active means normalized growth mostly below about 0.91 (no sharp cut-off); inconclusive means no clear call, values can overlap the other calls; inactive means mostly above about 0.92.
# Experiment: chemical genetic growth profiling, strain panel (AID 1159580);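 further: tested at 20 µM; growth read once vehicle control cultures reached saturation at 30 °C; 1 = growth at the plate median or of vehicle wells; lower values mean less growth of the strain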
# Settings: S. cerevisiae deletion strains, growth OD
# [1] = locus YAL013W, strain DEP1, active compounds read low
# [2] = locus YBR229C, strain ROT2, active compounds read low
# [3] = locus YCL061C, strain MRC1, active compounds read low
# [4] = locus YDL101C, strain DUN1, active compounds read low
# [5] = locus YDR150W, strain NUM1, active compounds read low
# [6] = locus YEL061C, strain CIN8, active compounds read low
# [7] = locus YGR078C, strain PAC10, active compounds read low
# [8] = locus YHR030C, strain SLT2, active compounds read low
# [9] = locus YHR087W, strain rtc3, active compounds read low
# [10] = locus YJR043C, strain POL32, active compounds read low
# [11] = locus YJR075W, strain HOC1, active compounds read low
# [12] = locus YLR039C, strain RIC1, active compounds read low
# [13] = locus YLR058C, strain SHM2 (second series), active compounds read low
# [14] = locus YLR085C, strain ARP6, active compounds read low
# [15] = locus YLR262C, strain YPT6, active compounds read low
# [16] = locus YML094W, strain GIM5, active compounds read low
# [17] = locus YMR219W, strain ESC1, active compounds read low
# [18] = locus YMR263W, strain SAP30, active compounds read low
# [19] = locus YMR307W, strain GAS1, active compounds read low
# [20] = locus YNL153C, strain GIM3, active compounds read low
# [21] = locus YNL298W, strain CLA4 (second series), active compounds read low
# [22] = locus YNL322C, strain KRE1, active compounds read low
# [23] = locus YNR030W, strain Alg12, active compounds read low
# [24] = locus YPL055C, strain LGE1, active compounds read low
# [25] = locus YPR135W, strain CTF4, active compounds read low
smiles,measurement,setting,value
O=C(CSc1nnc(NC(=O)c2cccc([N+](=O)[O-])c2)s1)Nc1ccc2c(c1)OCO2,normalized growth,[1],0.991
same,normalized growth,[2],0.995
same,normalized growth,[3],1.01
same,normalized growth,[4],0.986
same,normalized growth,[5],0.982
same,normalized growth,[6],0.982
same,normalized growth,[7],0.991
same,normalized growth,[8],0.985
same,normalized growth,[9],0.997
same,normalized growth,"locus YJL187C, strain SWE1, active compounds read low",0.995
same,normalized growth,[10],0.977
same,normalized growth,[11],1.02
same,normalized growth,[12],0.976
same,normalized growth,[13],0.985
same,normalized growth,[14],0.996
same,normalized growth,[15],0.985
same,normalized growth,[16],0.948
same,normalized growth,[17],1
same,normalized growth,[18],1.01
same,normalized growth,[19],1.05
same,normalized growth,[20],1.01
same,normalized growth,[21],1
same,normalized growth,[22],0.989
same,normalized growth,[23],1.01
same,normalized growth,[24],0.998
same,normalized growth,[25],0.939
O=C(Nc1nccs1)c1ccc([N+](=O)[O-])cc1,normalized growth,[1],0.979
same,normalized growth,[2],0.97
same,normalized growth,[3],0.992
same,normalized growth,[4],0.972
same,normalized growth,"locus YDL134C, strain PPH21, active compounds read low",1.01
same,normalized growth,[5],0.984
same,normalized growth,[6],0.968
same,normalized growth,[7],0.973
same,normalized growth,[8],0.977
same,normalized growth,[9],0.973
same,normalized growth,[10],1.02
same,normalized growth,[11],0.924
same,normalized growth,"locus YKL190W, strain CNB1, active compounds read low",1
same,normalized growth,[12],0.851
same,normalized growth,[13],0.981
same,normalized growth,[14],0.729 (active)
same,normalized growth,[15],0.917
same,normalized growth,[16],0.94
same,normalized growth,[17],0.978
same,normalized growth,[18],0.986
same,normalized growth,[19],0.905
same,normalized growth,[20],0.976
same,normalized growth,[21],0.976
same,normalized growth,[22],0.983
same,normalized growth,[23],0.97
same,normalized growth,"locus YOL006C, strain TOP1, active compounds read low",0.514 (active)
same,normalized growth,[24],0.97
same,normalized growth,"locus YPL241C, strain CIN2, active compounds read low",0.954
same,normalized growth,[25],0.933
